Results as given in PubChem BioAssay (EPA / NIEHS).
Values joined by “and” are separate entries in the source; they are usually repeats but may differ in a detail not shown here. Equal values may be shown once. Records with an inconclusive call do not appear. Active and inactive are the calls of the source. Rule for the calls, unless noted: active = hit-call score of the fitted dose curve at least 0.9, where 1 is the maximum; inconclusive = response in the unintended direction; inactive = score below 0.9.

system: SRD5A2 (gene 6716); assay: CCTE_Deisenroth_5AR_NBTE_ratio: CCTE's 5alpha-reductase NanoBRET Target Engagement Assay - Ratio, Deisenroth Lab (AID 2284322; active = hit-call score of the fitted dose curve at least 0.9, where 1 is the maximum; inactive = score below 0.9); settings: actives raise or lower the signal
Procedure, shortened: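 HEK293T cells transiently expressing an SRD5A2-NanoLuc fusion (20 h post-transfection) were exposed to test chemical (10 nM - 29.9 uM, 8 points) for 3 h, then testosterone tracer for a further 2 h. Acceptor/donor BRET ratio was fitted bidirectionally against DMSO baseline.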

| Compound | AC50 | outcome |
| --- | --- | --- |
| O=C(Nc1ccc2[nH]ccc2c1)c1cc2cc(F)ccc2n1Cc1cccc(F)c1 | 3.93 µM (active) |  |
| CCOP(=S)(OCC)Oc1nc(Cl)c(Cl)cc1Cl |  | inactive |
| CC(C)(c1ccc(OCC2CO2)cc1)c1ccc(OCC2CO2)cc1 (stereo not given) |  | inactive |
| CCC1(c2ccc(N)cc2)CCC(=O)NC1=O (stereo not given) |  | inactive |
| O=C(OC1CCCCC1)c1ccccc1C(=O)OC1CCCCC1 |  | inactive |
| C[C@@H]1C[C@@H]([C@H](O)CC2CC(=O)NC(=O)C2)C(=O)[C@@H](C)C1 | 0.0871 µM (active) |  |
| CCN1CCC2(CC1)COc1cc3c(cc12)N(C(=O)c1ccc(-c2ccc(-c4nnc(C)o4)cc2C)cc1)CC3 | 5.8 µM (active) |  |
| O=C1C(Cl)=C(Cl)C(=O)c2ccccc21 |  | inactive |
| c1cc[c]([Hg][c]2ccccc2)cc1 |  | inactive |
| CC(=O)[O][Hg][c]1ccccc1 | 50 µM (active) |  |
| O=[N+]([O-])c1ccc(O)c([N+](=O)[O-])c1 | 64.9 µM (active) |  |
| C=C(C)C(=O)[O][Sn]([CH2]CCC)([CH2]CCC)[CH2]CCC | 4.42 µM (active) |  |
| CCC[CH2][Sn]([CH2]CCC)([CH2]CCC)[O]C(=O)c1ccccc1 | 10 µM (active) |  |
| O=C(O)C(F)(F)C(F)(F)C(F)(F)C(F)(F)C(F)(F)C(F)(F)C(F)(F)C(F)(F)C(F)(F)C(F)(F)F |  | inactive |
| N#CN=C(N)N |  | inactive |
| C[C@H]1CCCC(=O)CCC/C=C/c2cc(O)cc(O)c2C(=O)O1 |  | inactive |

system: not listed separately; assay: TAMU_PeakParms_SingleDonor1434_Asystole: Texas A&M University (TAMU) 1.5-hr Human Induced Pluripotent Stem Cell (iPSC)-derived Cardiomyocytes Calcium (Ca+2) Flux Assay for Cardiotoxicity: Asystole (quiescence of beating) (AID 2284328); settings: not given
Procedure, shortened: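 Donor 1434 iPSC-cardiomyocytes exposed 90 min at 37C, 5% CO2, to 0.2, 1, 10 and 100 uM in 0.5% DMSO. Ca2+ dye fluorescence gave average peak frequency; POD is EC95, a 95% beat-rate drop versus controls.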

| Compound | outcome |
| --- | --- |
| CCOP(=S)(OCC)Oc1nc(Cl)c(Cl)cc1Cl | inactive |
| ClC(Cl)=C(Cl)C(Cl)=C(Cl)Cl | inactive |
| Oc1cccc2cccnc12 | inactive |
| CC(C)(C)c1cc(O)ccc1O | inactive |

system: not listed separately; assay: CCTE_Mundy_HCI_iCellGluta_NOG_NeuronCount: CCTE's Neurite Outgrowth Assay in iCellGluta cells for Neuron Count, Mundy Lab (AID 2284340); settings: not given;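 note: cells fixed about 48 h after compound addition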
Procedure: CCTE_Mundy_HCI_iCellGluta_NOG is a multiplexed, cell-based-readout assay that uses iCell GlutaNeurons from FUJIFILM Cellular Dynamics, Inc. (FCDI), human glutamatergic enriched neurons derived from induced pluripotent stem (iPS) cells, with measurements taken at 50.33 hours after chemical dosing in a microplate: 96-well plate.CCTE_Mundy_HCI_iCellGluta_NOG_NeuronCount is one of four components of the CCTE_Mundy_HCI_iCellGluta_NOG assay. It measures cell viability related to number of neurons using High Content Imaging of fluorescently labelled markers.Data from the assay component CCTE_Mundy_HCI_iCellGluta_NOG_NeuronCount was analyzed at the endpoint CCTE_Mundy_HCI_iCellGluta_NOG_NeuronCount in the positive analysis fitting direction relative to DMSO as the negative control and baseline of activity. Using a type of viability reporter, loss-of-signal activity can be used to understand developmental effects.
Exposure starts 2 hours post-plating by adding 10 ul of the working solution to 90 ul of media in the wells for a 1/10 dilution. Forty-eight hours after chemical treatment cells are fixed by direct addition of 100 ul of warm (37C) Dulbecco's phosphate buffered saline (DPBS) fixative solution containing 8% paraformaldehyde, 8% sucrose, and 0.1% of 3 mg/ml Hoechst 33342 into each well. Primary antibodies are prepared by dilution in Immunocytochemical Staining Buffer (ISB), 10X Dulbecco's PBS, 0.1% Saponin, 5% Bovine Serum Albumin, 0.5% NaN3 (Sodium Azide) and betaIII-tubulin (rabbit anti-betaIII-tubulin, 1:800) followed by Alexa Fluor-488 secondary (1:500) to label neuronal cell bodies and neurites. A Cellomics ArrayScan VTi HCS Reader is used for automated image acquisition and analysis of neurite outgrowth.

| Compound | AC50 | outcome |
| --- | --- | --- |
| O=C1C2(Cl)C3(Cl)C4(Cl)C(Cl)(Cl)C5(Cl)C3(Cl)C1(Cl)C5(Cl)C24Cl (stereo not given) | 17.9 µM (active) |  |
| COP(=O)(OC)O/C(=C\Cl)c1cc(Cl)c(Cl)cc1Cl | 51.5 µM (active) |  |
| C=C(C)C(=O)[O][Sn]([CH2]CCC)([CH2]CCC)[CH2]CCC | 0.202 µM (active) |  |
| O=C(O)C(F)(F)C(F)(F)C(F)(F)C(F)(F)C(F)(F)C(F)(F)F |  | inactive |

system: not listed separately; assay: CCTE_Mundy_HCI_iCellGluta_NOG_NeuriteCount: CCTE's Neurite Outgrowth Assay in iCellGluta cells for Neurite Count, Mundy Lab (AID 2284342); settings: not given;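 note: chemical exposure about 48 hours starting 2 hours after plating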

| Compound | AC50 |
| --- | --- |
| O=C1C2(Cl)C3(Cl)C4(Cl)C(Cl)(Cl)C5(Cl)C3(Cl)C1(Cl)C5(Cl)C24Cl (stereo not given) | 21.6 µM (active) |
| COP(=O)(OC)O/C(=C\Cl)c1cc(Cl)c(Cl)cc1Cl | 51.5 µM (active) |
| C=C(C)C(=O)[O][Sn]([CH2]CCC)([CH2]CCC)[CH2]CCC | 0.188 µM (active) |

system: SERPINA7 (gene 6906); assay: CCTE_GLTED_hTBG: CCTE's human Thyroxine-binding Globulin (TBG) Inhibition Assay, Great Lakes Toxicology and Ecology Division (GLTED) Lab (AID 2284343); settings: not given;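 note: active chemicals lower fluorescence versus DMSO baseline by displacing probe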
Procedure, shortened: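 Cell-free displacement of the fluorescent probe ANSA from human thyroxine-binding globulin after 2 h exposure. Read-out at ex 380/em 475 nm; DMSO baseline.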

| Compound | AC50 | outcome |
| --- | --- | --- |
| CCOP(=S)(OCC)Oc1nc(Cl)c(Cl)cc1Cl | 18.6 µM (active) |  |
| CCCCCCCCc1ccc(O)cc1 | 36 µM (active) |  |
| CCC(C)(C)c1ccc(O)c(C(C)(C)CC)c1 | 13.3 µM (active) |  |
| O=C1C2(Cl)C3(Cl)C4(Cl)C(Cl)(Cl)C5(Cl)C3(Cl)C1(Cl)C5(Cl)C24Cl (stereo not given) |  | inactive |
| Oc1ccc(-c2ccccc2)cc1 | 31.2 µM (active) |  |
| COP(=O)(OC)O/C(=C\Cl)c1cc(Cl)c(Cl)cc1Cl | 10.1 µM (active) |  |
| O=C1C(Cl)=C(Cl)C(=O)c2ccccc21 | 43.7 µM (active) |  |
| O=[N+]([O-])c1ccc(O)c([N+](=O)[O-])c1 | 21.9 µM (active) |  |
| O=C(Cc1ccccc1)c1ccccc1 | 10 µM (active) |  |
| CC1(C)CCC(Cc2ccc(Cl)cc2)C1(O)Cn1cncn1 (stereo not given) | 30.1 µM (active) |  |
| O=C(O)C(F)(F)C(F)(F)C(F)(F)C(F)(F)C(F)(F)C(F)(F)C(F)(F)C(F)(F)C(F)(F)C(F)(F)F | 2.7 µM (active) and 47.2 µM (active) |  |
| COc1cc(-c2ccc(N)c(OC)c2)ccc1N | 19.3 µM (active) and 32.2 µM (active) |  |
| CC(C)(c1ccccc1)c1ccc(O)c(C(C)(C)c2ccccc2)c1 | 7.35 µM (active) |  |
| COP(=S)(OC)Oc1ccc(Sc2ccc(OP(=S)(OC)OC)cc2)cc1 | 2.89 µM (active) |  |
| CC(C)c1cccc(C(C)C)c1O | 44.1 µM (active) |  |
| C[C@H]1CCCC(=O)CCC/C=C/c2cc(O)cc(O)c2C(=O)O1 | 50 µM (active) |  |
| CC(C)(C)CC(C)(C)c1ccc(O)cc1 | 5.79 µM (active) |  |
| ClC1(Cl)C2(Cl)C3(Cl)C4(Cl)C(Cl)(Cl)C5(Cl)C3(Cl)C1(Cl)C5(Cl)C24Cl (stereo not given) |  | inactive |
